Screening results deposited in PubChem by National Center for Advancing Translational Sciences (NCATS).
Shown are actives, neighbours in structure and some others; about 3% of the full set was active somewhere.
LDHA block: qHTS assay for inhibitors of human lactate dehydrogenase. L-lactate dehydrogenase A chain (Homo sapiens), P00338. purified LDHA, NADH/diaphorase-resazurin fluorescence; active compounds read low. activity change, % (values are at about 110 or 230 µM). 480,000 compounds, 0.15% hits; in the data active = activity change below about -30%; inconclusive = mostly about -25% to -30%;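 also: plate controls were DMSO wells for no effect and wells without enzyme for full effect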
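Human LDH5 (2 nM) was incubated with 0.06 mM NADH and 0.2 mM pyruvate for 5 min at room temperature in Tris pH 7.4. Remaining NADH was coupled through diaphorase/resazurin, and resorufin fluorescence was read at 0 and 20 min.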
Chronic BCR inh: qHTS Assay to Find Inhibitors of Chronic Active B-Cell Receptor Signaling; ABC-DLBCL IkBa-CBG/CBR reporter, luminescence ratio, 4 h; Potency, µM (top dose mostly 46.1 µM), without a hit: at the top dose activity change, negative = inhibition, hits mostly inhibitors; 340,000 compounds, 0.05% hits; AID 493014, 2011; active = well fitted inhibition curve with a large enough effect in the signal ratio, with a control signal flat, not every such curve was filed as active; inconclusive = small, poorly fitted or top-dose-only effect, or effect the other way, or a change in a side signal; the % refers to the signal ratio;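 also: potency is read from the fitted curve at half-maximal effect; plate controls were basal doxycycline-induced cells for no effect and cells given 10 µM MG132 for full effect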
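Concentration-response series (up to 46 uM) were applied to TMD8 dual-reporter cells for 4 h at 37C with doxycycline. Green/red ratio, after filter-overlap correction, defined %Activity; red signal alone was normalised to basal cells and zero luminescence.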
hERG WT inh: qHTS for Inhibitors of KCHN2 3.1: Wildtype qHTS. Voltage-gated inwardly rectifying potassium channel KCNH2 (Homo sapiens), Q12809. U2OS, BacMam KCNH2, thallium flux FluxOr; active compounds read low. activity change, % at 1.84 µM. 340,000 compounds, 0.37% hits. AID 720551, 2013;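 active = maximum activity change below -70%; inconclusive = maximum activity change between -70% and -50%; inactive = maximum activity change above -50%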; also: % is scaled to controls: 0 for no effect and ±100 for the full control effect
Target sequence (Q12809 whole entry, looked up): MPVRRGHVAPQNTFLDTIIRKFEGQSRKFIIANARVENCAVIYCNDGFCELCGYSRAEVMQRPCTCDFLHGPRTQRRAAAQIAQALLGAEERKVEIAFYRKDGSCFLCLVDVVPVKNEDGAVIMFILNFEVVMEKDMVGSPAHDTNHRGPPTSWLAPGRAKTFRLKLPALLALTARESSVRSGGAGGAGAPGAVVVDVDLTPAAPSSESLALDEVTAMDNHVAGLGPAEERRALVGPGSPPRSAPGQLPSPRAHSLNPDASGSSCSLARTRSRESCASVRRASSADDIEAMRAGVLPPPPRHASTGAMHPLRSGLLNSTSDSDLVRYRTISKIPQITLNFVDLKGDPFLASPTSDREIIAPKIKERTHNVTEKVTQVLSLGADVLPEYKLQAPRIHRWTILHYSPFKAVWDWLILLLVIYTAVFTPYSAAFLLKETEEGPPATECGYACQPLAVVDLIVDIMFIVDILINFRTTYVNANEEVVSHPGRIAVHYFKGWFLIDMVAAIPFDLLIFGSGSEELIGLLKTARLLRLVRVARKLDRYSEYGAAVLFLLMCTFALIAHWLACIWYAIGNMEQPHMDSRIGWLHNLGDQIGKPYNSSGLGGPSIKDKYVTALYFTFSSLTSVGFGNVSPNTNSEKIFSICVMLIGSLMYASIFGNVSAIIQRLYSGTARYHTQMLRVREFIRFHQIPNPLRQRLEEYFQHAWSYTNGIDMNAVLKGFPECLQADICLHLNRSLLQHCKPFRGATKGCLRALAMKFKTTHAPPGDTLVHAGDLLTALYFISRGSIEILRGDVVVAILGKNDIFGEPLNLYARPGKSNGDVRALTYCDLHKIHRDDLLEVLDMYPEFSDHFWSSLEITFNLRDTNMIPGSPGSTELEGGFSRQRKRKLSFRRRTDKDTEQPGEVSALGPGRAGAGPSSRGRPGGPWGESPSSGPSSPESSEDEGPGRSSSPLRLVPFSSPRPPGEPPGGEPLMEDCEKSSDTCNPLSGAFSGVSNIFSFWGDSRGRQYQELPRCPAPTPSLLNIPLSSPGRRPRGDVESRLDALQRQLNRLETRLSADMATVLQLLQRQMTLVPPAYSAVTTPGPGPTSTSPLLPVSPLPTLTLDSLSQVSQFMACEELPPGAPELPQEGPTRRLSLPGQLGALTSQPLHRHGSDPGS
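U2OS cells were transduced with wild-type KCNH2 virus (2.03 x 10^8 / mL) for 4 h at room temperature, then cultured overnight at 37 C. Thallium flux was read with FluxOr dye. Rate constants were normalized to DMSO controls.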
KCNH2 3.1 inh: qHTS for Inhibitors of KCHN2 3.1: Mutant qHTS. Potassium voltage-gated channel subfamily H member 2, brain isoform KCNH2 3.1 (human). U2OS KCNH2 3.1, thallium flux FluxOr; active compounds read low. activity change, % (tested at about 1.8 µM). 340,000 compounds, 0.95% hits;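 active = maximum activity change below -70%; inconclusive = maximum activity change from -70% to -50%; inactive = maximum activity change above -50%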;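 also: thallium influx rate constant from kinetic fluorescence after stimulation buffer; % is scaled to controls: 0 for no effect and ±100 for the full control effect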
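Normalized rate constant (relative to positive and negative DMSO controls) derived from a 2 min kinetic fluorescence read after stimulation; U2OS cells expressing the 3.1 isoform via virus at 1.77 x 10^8 /mL.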
ClpP mod: qHTS Assay for Activators of ClpP | ATP-dependent Clp protease proteolytic subunit (Bacillus subtilis (strain 168)), P80244 | purified B. subtilis ClpP, FRET peptide cleavage, 20 min | Potency, µM (doses to about 57.5 µM), without a hit: at the top dose activity change, negative = active | 340,000 compounds, 1.9% hits; active = well fitted falling curve with a large enough effect; inconclusive = small, poorly fitted or top-dose-only effect; inactive = no such curve, though single readings can be large or run the other way; also: potency is read from the fitted curve at half-maximal effect; the source files actives as falling curves though it sought activators and does not explain the sign; nearly all actives have a fitted effect of over 65% in size
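ClpP 10 microg/mL final, pH 8 Tris/KCl buffer with BSA, glycerol, Tween-20; compound pinned in; FRET-FV substrate; RT 20 min; Ex320/Em430; ΔFRET vs ADEP 5.8 microM, DMSO, no enzyme.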
ALOX12 inh: Primary qHTS assay for inhibitors of human arachidonate 12S-lipoxygenase (ALOX12): Round 2. purified 12hLO, xylenol orange hydroperoxide absorbance. Potency, µM (highest dose often 108 µM), for the others: at the top dose activity change, negative = inhibition, hits mostly inhibitors. 580,000 compounds, 1.1% hits; active = well fitted inhibition curve with a large enough effect; inconclusive = small, poorly fitted or top-dose-only effect, or another doubt; inactive = no such curve, though single readings can be large or run the other way; also: potency is read from the fitted curve at half-maximal effect; % is scaled to controls: 0 for no effect and ±100 for the full control effect
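Purified human 12hLO (150 nM final) in 25 mM Hepes, 0.01% Triton X-100, pH 7.0 was preincubated 15 min at room temperature with compound. Then 40 uM arachidonic acid was added, 30 min. Hydroperoxide was read by Fe-XO absorbance ratio 573/405 nm.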
Numbers without * were called inactive; ? = inconclusive; . = no result shown; [ ] = remark or other dose.

SMILES	LDHA block	Chronic BCR inh	hERG WT inh	KCNH2 3.1 inh	ClpP mod	ALOX12 inh
Cc1ccc(C(=O)N/C(=C\c2cccnc2)c2nc3ccccc3[nH]2)cc1	-2.4	-13.6%	16.8	11.8	?	12.6%
COC(=O)c1ccc(OCc2cc(Br)ccc2OC)cc1	12.4	.	.	.	.	-24.1%
Oc1c(I)cc(Cl)c2cccnc12	3.7	?	-10.9	-1.3	1.2%	11.2µM*
CCN1C=C(Cc2ccc(OC)cc2)C2=C(C1)C(c1ccc(OC)cc1)C(C#N)=C(N)O2 (centres undefined)	6.7	?	-13.6	-44.2	-3.4%	17.8µM*
COC(=O)C1=C(C)N(C)C(=S)NC1c1ccc(Cl)cc1 (centres undefined)	-1.1	5.9%	-0.8	2.8	.	?
Cc1ccc(NC(=O)CCC(C(=O)O)N2C(=O)c3ccccc3C2=O)cc1 (centres undefined)	0.1	5.3%	-187.2*	-140.7*	1.1%	1.4%
CCCN1CCN(c2nnc(-n3cccc3CN3CCN(C4CCCCC4)CC3)s2)CC1	-23.9	.	.	.	.	20.3%
CC(C)c1nc(NCc2ccccc2)c(C#N)c2c1CCCC2	-0.8	21.6%	4.3	10.9	8.91µM*	0.0%
Cc1ncsc1CCC(=O)N1CCN(CCCOc2ccc(F)cc2)CC1	.	.	.	.	.	75.0%
Cc1cc(=O)[nH]c(SCc2cccc3cccnc23)n1	-6.9	-0.2%	6.4	-3.3	.	0.0%
CCN(CC)C(=O)c1sc2nc(-c3cccs3)cc(-c3cccs3)c2c1N	-7.6	?	-14.3	-4.6	-19.1%	39.8µM*
Cn1ncc(S(=O)(=O)Cc2ccccc2)c(Cl)c1=O	-7.1	9.0%	-6.3	3.5	.	14.1µM*
COc1ccccc1N1CCN(CC(=O)c2ccc3ccn(C(C)=O)c3c2)CC1	5.0	?	-0.1	-4.6	?	.
O=C(Nc1cccc(-c2cn3ccccc3n2)c1)c1ccccc1	-6.9	5.7%	10.3	-12.9	-3.4%	8.1%
CSc1ccc(-c2cccc(CN)c2)cc1	.	.	.	.	.	-1.7%[12.5 µM]
CC1=C(C(=O)OC(C)C)C(c2cccnc2)C2=C(CCCC2=O)N1 (centres undefined)	-7.6	-2.9%	-4.1	-2.0	28.2µM*	-1.2%
CCCCC(=O)Nc1cccc(-c2cn3ccccc3n2)c1	8.8	?	-3.0	12.1	28.2µM*	?
CCCCCCCCS(=O)CC(O)CCl (centres undefined)	-11.3	.	.	.	.	?
O=C1Nc2ccccc2CC12CCN2[S+](=O)([O-])c1ccccc1 (centres undefined)	.	.	.	.	.	19.5%[176 µM]
CN1CC2=Cc3ccccc3OC23Oc2ccccc2C=C3C1	-1.1	?	5.1	-8.0	3.55µM*	-11.2%
N#Cc1ccc(NCC(=O)Nc2ccccc2)cc1	-0.8	.	.	.	.	-6.8%
CCN(CC(=O)Nc1cc(Cl)ccc1OC)CC(=O)NC1CCS(=O)(=O)C1 (centres undefined)	-36.2*	0.0%	-5.8	0.6	-0.9%	-9.4%
O=C1C=CC(=O)N1CCCCCCCCCCN1C(=O)C=CC1=O	-3.3	.	1.0	-39.2	.	2µM*
Cc1cnc(-c2nnc(N(C)C(=O)C3CCOC3)s2)cn1 (centres undefined)	-4.7	-5.9%	-23.0	7.6	28.2µM*	-9.5%
O=C1NC2(CCN(CC3CCCC3)CC2)Oc2ccccc21	.	.	.	.	.	25.1µM*
SMILES	LDHA block	Chronic BCR inh	hERG WT inh	KCNH2 3.1 inh	ClpP mod	ALOX12 inh
COc1ccc(CN2C(=O)C(C)N(C(=O)c3c(F)cccc3F)c3ccccc32)cc1 (centres undefined)	0.6	?	-2.9	11.1	0.8%	-3.2%
CCCOC(=O)c1c(NC(=O)C2c3ccccc3Oc3ccccc32)sc2c1CCCC2	-14.0	.	.	.	12.6µM*	-27.9%
CC(=O)c1sc2nc(CSc3nnnn3-c3ccccc3)[nH]c(=O)c2c1C	-4.0	?	7.9	5.1	1.4%	-28.2%
C=CCSc1nnc(N2C(=O)C(O)=C(C(=O)c3ccco3)C2c2ccccc2F)s1 (centres undefined)	1.0	-1.5%	-8.6	-14.0	-7.3%	0.631µM*
COc1cccc(-c2nc(-c3ccc4c(c3)CCC4)cs2)c1OC	-10.5	.	.	.	.	?
Cc1nn(Cc2ccc([N+](=O)[O-])cc2)c(=O)n1-c1ccc(Cl)cc1	-0.9	0.4%	3.4	-77.6*	.	2.6%
COC(=O)c1c(C)[nH]c(C(=O)C(C)Nc2cc(OC)cc(OC)c2)c1C (centres undefined)	-4.8	.	.	.	.	?
CC(C)C(=O)N1CCC(Oc2ncccc2C(=O)N2CCCCC2)C1 (centres undefined)	.	.	.	.	.	23.7%
Cc1ccc2oc(SCc3noc(CCC(=O)Nc4ccc5ccccc5c4)n3)nc2c1	3.4	.	.	.	.	2.9%
CCOC(=O)C1(Cc2ccccc2C(F)(F)F)CCN(Cc2ccccn2)CC1	.	.	.	.	.	15.8µM*
NC(=O)c1nn(CC(=O)N2CCN(CC(=O)N3CCCCCC3)CC2)c(=O)c2ccccc12	8.6	.	.	.	.	?
c1ccc(Cc2c(-c3ccccc3)nc3c4ccccc4ccn23)cc1	-2.7	.	1.2	-13.9	31.6µM*	?
COc1cccc(NC(=O)COC(=O)c2c(NC(C)=O)sc(C)c2C)c1	-3.6	-7.2%	-72.8*	0.7	-1.5%	-28.6%
CC(C)NC(=O)CCC(=O)c1ccc2c(c1)OCCO2	-0.3	.	.	.	.	26.5%
CC1CCCCN1C(=O)COC(=O)C1CCN(S(=O)(=O)c2c(Cl)cccc2Cl)CC1 (centres undefined)	-7.1	?	3.8	-12.0	15.8µM*	155.5%
COc1ccccc1-c1ccc(OCCCN2CCC(C(O)(c3ccccc3)c3ccccc3)CC2)cc1	.	.	.	.	.	39.8µM*
Cc1cccc(C)c1NC(=O)CN(C)S(=O)(=O)c1ccc(-c2ccc(=O)[nH]n2)s1	-3.9	5.5%	15.0	-176.9*	-1.9%	-0.2%
O=c1n(Cc2ccccc2)c2cc(Cl)cnc2n1Cc1ccccc1	2.4	?	-1.6	3.2	28.2µM*	0.0%
CN1CCN(c2nc3c(c(=O)[nH]2)CCN(Cc2cn[nH]c2-c2ccccc2)CC3)CC1	.	.	.	.	.	39.3%
COc1ccccc1OCCCCN1CCN(C(c2ccccc2)c2ccccc2)CC1	-6.5	?	-48.9	-93.3*	-1.0%	?
Cc1ccc(C(=O)COC(=O)[C@@H](NC(=O)c2ccco2)C(C)C)s1	-4.7	3.5%	5.0	2.9	-4.7%	-1.6%
